Compound activity from PubChem.
Only some compounds are listed: those with a hit (about 10% of all), similar ones and a draw of the others.
3T3 cytotox = cytotoxic compounds in NIH 3T3 cells | Potency, µM (highest dose often 96.7 µM), inactives show at the highest dose activity change, negative = cytotoxicity, usual class: inhibitors | NIH 3T3 viability, CellTiter-Glo ATP luminescence, 48-72 h | AID 1345082 | 94,000 tested, 4.3% active; also: nearly all actives have a fitted effect of over 55% in size
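ATP-dependent luminescence (CellTiter-Glo) served as the viability signal for NIH 3T3 cells treated with compound for 48 or 72 hr at 37 °C.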
GPT2 inh = blocks human glutamate pyruvate transaminase 2; Q8TD30; Recombinant GPT2, coupled pyruvate oxidase/HRP Amplex Red fluorescence; Potency, µM (doses to about 57.7 µM), without a hit: top-dose activity change, negative = inhibition, most hits filed as inhibitors; 100,000 tested, 0.25% active; AID 1671188; also: nearly all actives have a fitted effect of over 60% in size
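Fluorescence of coupled pyruvate oxidase/HRP/Amplex Red system (50uM Amplex, 30 min, dark) reports pyruvate formed by GPT2. Enzyme reaction: 10ng/uL GPT2, 2mM L-alanine, 250uM a-KG, 30 min room temperature, pH 7.5; 50uM AOA control.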
NPR1 antag = human Npr1 receptor antagonism; HEK293 hNpr1 GloSensor cGMP, ANP-stimulated luminescence; Potency, µM (highest dose often 46.3 µM), without a hit: at the top dose activity change, negative = inhibition, usual class: inhibitors; 76,000 tested, 1.6% active; calls by dose curve; also: nearly all actives have a fitted effect of over 60% in size
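HEK293 cells stably expressing human Npr1 and cGMP GloSensor pGS-40F, loaded 2 h with 2% GloSensor reagent, given compound 30 min at room temperature. Luminescence read before and 20 min after 0.1 nM hNppA.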
Luciferase inh = inhibitors of firefly (Photinus pyralis) luciferase. Potency, µM (top dose mostly 115 µM), most hits filed as inhibitors. 76,000 tested, 2.5% active. P08659. AID 1347043. purified P. pyralis luciferase, luminescence, biochemical; also: nearly all actives have a fitted effect of over 65% in size
Target sequence (P08659 whole entry, looked up): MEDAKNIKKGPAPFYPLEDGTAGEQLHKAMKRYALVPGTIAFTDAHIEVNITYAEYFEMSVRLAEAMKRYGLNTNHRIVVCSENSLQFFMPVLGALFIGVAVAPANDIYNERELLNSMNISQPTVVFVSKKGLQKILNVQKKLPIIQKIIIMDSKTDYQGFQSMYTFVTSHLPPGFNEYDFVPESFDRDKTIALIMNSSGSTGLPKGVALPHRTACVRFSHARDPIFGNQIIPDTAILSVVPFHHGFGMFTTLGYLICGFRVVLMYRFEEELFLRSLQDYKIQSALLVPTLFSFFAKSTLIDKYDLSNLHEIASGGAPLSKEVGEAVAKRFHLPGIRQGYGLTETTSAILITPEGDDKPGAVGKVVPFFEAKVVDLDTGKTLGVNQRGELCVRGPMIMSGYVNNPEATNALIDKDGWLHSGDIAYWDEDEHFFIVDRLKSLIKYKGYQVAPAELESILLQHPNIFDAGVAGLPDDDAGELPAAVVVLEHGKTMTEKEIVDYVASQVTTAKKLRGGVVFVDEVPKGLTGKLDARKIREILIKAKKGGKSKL
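FLuc 10nM, D-luciferin 10uM, ATP 10uM, Mg acetate 10mM, Tris acetate pH 7.5, Tween/BSA; cpd qHTS; enzyme added last; CCD luminescence.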
HEK293 tox = HEK 293 cell cytotoxicity; HEK 293 viability, ATP luminescence (CellTiter-Glo), 48-72 h; 94,000 tested, 6.6% active; Potency, µM (top dose mostly 115 µM), for the others: at the highest dose activity change, negative = cytotoxicity, hits mostly inhibitors; AID 1345083; also: nearly all actives have a fitted effect of over 60% in size
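250 HEK 293 cells/well; compound by pintool; incubated 48 or 72 hr at 37 degree Celsius; CellTiter-Glo added, 10 min RT, luminescence imaged.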
Active calls of the source: *; i = inactive; ? = inconclusive; · = no result shown; [ ] = dose if it differs, or a comment. Unless noted, calls follow the shape of the dose curve; as a rule, active = well fitted curve in the direction sought with a large enough effect; inconclusive = small, poorly fitted or top-dose-only effect, or another doubt; inactive = no such curve, though single readings can be large; an effect the other way counts as inactive or inconclusive. % is scaled to controls: 0 for no effect and ±100 for the full control effect; potency is read from the fitted curve at half-maximal effect.

SMILES	3T3 cytotox	GPT2 inh	NPR1 antag	Luciferase inh	HEK293 tox
COc1ccc(-c2ccc3ncc(Nc4ccncc4)n3n2)cc1OC	35µM*	i	1%[70.6 µM]	i	79µM*
Cc1ncc(CC(=O)NCC2CCN(c3cnn(C)c(=O)c3)C2)c(=O)[nH]1 (centres undefined)	-1%	?	10%	i	-5%
CN(CC1CCCO1)C(=O)c1coc(COc2cccc(C(F)(F)F)c2)n1 (centres undefined)	?	4%	3%	i	-2%
Cc1cc(=O)n(CC(=O)Nc2ccc(Br)cc2)c(N(C)Cc2ccccc2)n1	?	-12%	?	i	?
O=C(N[C@@H]1CCNC[C@H]1O)c1cccc(-c2ccc(OC(F)(F)F)cc2)c1	18µM*	1%	3%	i	?
O=C(Cc1ccccn1)NCCNC(=O)c1ccc(-c2cncnc2)cc1	?	·	·	·	89µM*
COc1ccc(NC(C)=O)cc1NC(=O)C1CC(=O)N(c2n[nH]c3cccc(F)c23)C1 (centres undefined)	-3%	4%	-1%	i	-2%
Cc1nc(C)c(C(=O)N2CC(Oc3cccc(-c4nc(-c5ccccc5)no4)c3)C2)s1	?	2%	-24%	?	40µM*
Cc1cccc(-c2ocnc2C(=O)N2CCCCCCNC(=O)[C@@H]3CCC[C@@H]32)c1	5%	i	1%	i	-1%
CN1CCN(c2ccc(-c3cn(C)c(=O)n4cc(CNc5ccccc5)nc34)cn2)CC1	50µM*	i	-1%[70.6 µM]	i	71µM*
CN1CC(=O)N(C2CCCNCC2)Cc2c(NCCc3ccccn3)ncnc21 (centres undefined)	-17%	3%	·	·	0%
Cn1cc(-c2cnc(NC(=O)c3c[nH]c4ccccc34)c3c2CCO3)cn1	?	-1%[88.5 µM]	-2%[70.6 µM]	i	-19%[172 µM]
C[C@@H]1CC[C@@]2(OC1)O[C@H]1C[C@H]3[C@@H]4CC[C@H]5C[C@@H](O)CC[C@]5(C)[C@H]4CC(=O)[C@]3(C)[C@H]1[C@@H]2C	·	2.2µM*	·	·	·
Cc1nn(-c2ccccc2Cl)c(=O)n1CC(=O)N(C)C(C)c1ccon1 (centres undefined)	-11%	i[11.5 µM]	9%	i	-16%
CCNC(=O)N[C@H]1C[C@@H](Cc2cc(COc3ccccc3)on2)C1(C)C	?	-21%[88.5 µM]	4%[70.6 µM]	i	89µM*
O=C(COc1ccccc1)Nc1ccc([C@@H](O)[C@H]2COCC(=O)N2Cc2ccc(F)cc2)cc1	-18%	i	-5%	i	?
O=C1CCN(S(=O)(=O)c2cccc(F)c2)CCCC(c2nc(-c3cccnc3)no2)CCN1 (centres undefined)	-6%	-4%	1%	i	-9%
O=C(c1cncs1)N1CCc2c(cc(-c3cccc(F)c3)c(=O)n2CCN2CCCCC2)C1	i	i	5%	i	4%
COCCNC(=O)[C@@H]1Cc2cn(Cc3nccn3C)c3cccc(c23)[C@H](CC(C)C)N1	-22%[174 µM]	3%[88.5 µM]	4%[70.6 µM]	i	40µM*
Fc1ccccc1-c1noc(-c2nc(-c3cnccn3)no2)n1	i	-9%	-3%	i	4%
CN(C)c1cccc(-c2cnc3[nH]cc(CC(=O)NCc4cccnc4)c3c2)c1	?	i	-10%[70.6 µM]	?	?
Clc1cc(NCc2cccs2)n2nccc2n1	?	i	?	i	40µM*
Cc1csc(Nc2ccc3ncn(Cc4ccccc4)c(=O)c3n2)n1	?	i	1%[70.6 µM]	i	?
O=C1c2ccc(Nc3ccc(F)cc3F)cc2CCc2ccc(OCC(O)CO)cc21 (centres undefined)	·	0%	·	·	·
CCCNc1cc(N2CCC(CCC(=O)Nc3cccc(C)c3)CC2)ncn1	0%	?	-23%	20µM*	i
SMILES	3T3 cytotox	GPT2 inh	NPR1 antag	Luciferase inh	HEK293 tox
CC1=Nc2cc(C(=O)NCCCN(C)C)ccc2Sc2ccc(F)cc21	?	-13%	2%	i	50µM*
CC(=O)NC1(C)CCN(Cc2ccc(-c3cccc(F)c3)cc2)C1 (centres undefined)	89µM*	4%[88.5 µM]	-15%[70.6 µM]	i	?
CNC(=O)CCn1ncc2cc(OC3CCc4cccc(-c5ccc(OC)cc5)c43)ccc21 (centres undefined)	50µM*	-1%[88.5 µM]	-19%[70.6 µM]	i	79µM*
O=C(Nc1ccc2c(N3CCOCC3)ncnc2c1)c1ccc(F)c(Cl)c1	35µM*	1%	-1%	i	?
CC(=O)N1CCN(c2cc(-c3ccccc3)nc3c(C)noc23)CC1	89µM*	?	1%[70.6 µM]	i	-18%[172 µM]
O=C(Cc1cccc(F)c1)N1CCOCC12CCN(Cc1ccccc1)CC2	100µM*	-12%[88.5 µM]	-1%[70.6 µM]	i	?
COC(=O)CNC(=O)C1CCc2nnc(C3CCN(C(=O)c4ccc(Cl)cc4Cl)CC3)n21 (centres undefined)	-24%	-3%	·	·	-23%
COc1ccc(N2CCN(C(=O)c3ccc4c(c3)C(O)CCCCCN4C)CC2)cc1 (centres undefined)	?	i	?	i	?
CN(C)CCOCC1(C)COc2ccc(C(=O)Nc3cccc(Cl)c3)cc2N1 (centres undefined)	45µM*	-16%[88.5 µM]	-13%[70.6 µM]	45µM*	63µM*
Cn1nc2n(c1=O)CCN(S(=O)(=O)c1ccccc1C(F)(F)F)CC2	-13%	i	-1%	i	-13%
COc1ccc(CC(=O)N2CCN(c3nccc(Nc4ccccc4F)n3)CC2)cc1	?	-1%	·	·	45µM*
O=C(C[C@@H]1CCNC[C@@H]1Cc1cc(-c2ccc(F)cc2)on1)NCc1ccccc1	112µM*	-3%[88.5 µM]	-1%[70.6 µM]	i	100µM*
COCC(=O)N1CCC2(CC1)CC(=O)N(c1ccccc1)c1ccccc1O2	-4%	i	0%	i	-23%
O=C(c1ccccc1OCC1CCCN(Cc2c[nH]c3ccccc23)C1)N1CCCCC1 (centres undefined)	?	-1%	·	·	50µM*
CC(C)c1ccc2c(c1)C(O)CC1C(C)(C(=O)O)CCCC21C (centres undefined)	·	i	·	·	·
COC1CCC(C(=O)N2CCc3c(n(Cc4cccnc4)n(-c4ccccc4)c3=O)C2)CC1 (centres undefined)	?	0%	0%	i	i
Cn1cc(-c2cn(C)c(=O)n3cc(COc4ccc(Cl)cc4)nc23)cn1	?	?	1%[70.6 µM]	?	71µM*
O=C1NCc2ccccc2CC12CCN(Cc1ccc(Br)cc1)C2 (centres undefined)	?	3%	·	·	?
O=C(Nc1ccc(Cl)cc1)c1ccc2c(c1)n(Cc1ccccc1)c(=O)c1ccnn12	-31%	-8%	-15%	i	?
COc1ccc(CN2C(=O)[C@@H]3C[C@@H](CN3CC3CC3)Oc3ccccc32)cc1	79µM*	-2%[88.5 µM]	-30%[70.6 µM]	i	?
